Shown are actives, neighbours in structure and some others; about 16% of the full set was active somewhere.
uPA surface inh = qHTS for Inhibitors of Cell Surface uPA Generation; Potency, µM (highest dose often 38.3 µM), actives largely listed as inhibitors; 330,000 tested, 0.31% active; cell surface uPA generation assay, qHTS; active means well fitted inhibition curve with a large enough effect; inconclusive means small, poorly fitted or top-dose-only effect; inactive means no such curve, though single readings can be large or run the other way; tested in mouse RAW 264.7 cells; further: nearly all actives have a fitted effect of over 55% in size
TDP1 cell noCPT = qHTS for Inhibitors of human tyrosyl-DNA phosphodiesterase 1 (TDP1): qHTS in cells in absence of CPT | DT40 Tdp1-/- hTDP1 cells, no CPT, ATP luminescence, 48 h | Potency, µM (titrated, usually from 46.2 µM), hits mostly inhibitors | 420,000 tested, 15% active | AID 686978, 2013; further: nearly all actives have a fitted effect of over 55% in size
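Seeded 400 DT40-hTDP1 cells/well (vehicle DMSO, no 20 nM CPT); pinned compounds; ≥48 hr at 37 °C; CellTiter-Glo luminescence as viability measure.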
TDP1 block = qHTS Assay for Inhibitors of Tyrosyl-DNA Phosphodiesterase (TDP1) | recombinant TDP1, AlphaScreen DNA substrate cleavage | Potency, µM (series often up to 130 µM), hits mostly inhibitors | 350,000 tested, 0.28% active | AID 485290, 2010; further: nearly all actives have a fitted effect of over 40% in size
Target sequence (Q9NUW8 whole entry, looked up): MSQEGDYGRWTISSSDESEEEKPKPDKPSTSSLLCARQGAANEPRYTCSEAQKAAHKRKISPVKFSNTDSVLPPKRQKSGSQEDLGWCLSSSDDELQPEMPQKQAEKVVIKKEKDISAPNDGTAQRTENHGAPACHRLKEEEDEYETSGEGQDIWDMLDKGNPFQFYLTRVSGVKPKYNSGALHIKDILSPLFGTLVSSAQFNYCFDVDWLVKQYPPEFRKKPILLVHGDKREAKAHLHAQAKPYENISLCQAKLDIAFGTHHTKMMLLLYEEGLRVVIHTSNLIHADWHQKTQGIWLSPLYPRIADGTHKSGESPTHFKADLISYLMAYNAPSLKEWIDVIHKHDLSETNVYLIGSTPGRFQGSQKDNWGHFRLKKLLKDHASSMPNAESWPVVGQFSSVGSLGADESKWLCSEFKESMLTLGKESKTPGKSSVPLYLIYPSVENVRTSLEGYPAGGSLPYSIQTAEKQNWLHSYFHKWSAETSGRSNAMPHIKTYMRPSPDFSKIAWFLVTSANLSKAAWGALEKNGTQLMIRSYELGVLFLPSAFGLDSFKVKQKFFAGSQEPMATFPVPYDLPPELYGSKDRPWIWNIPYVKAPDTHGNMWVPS
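Compounds were preincubated with Tdp1 (1 nM final) for 15 min at room temperature before substrate (15 nM final) started a 5 min reaction; beads (10 ug/ml final) were then added for 10 min before AlphaScreen detection.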
TDP1 cell CPT = qHTS for Inhibitors of human tyrosyl-DNA phosphodiesterase 1 (TDP1): qHTS in cells in presence of CPT; Potency, µM (highest dose often 46.2 µM), actives largely listed as inhibitors; 420,000 tested, 12% active; chicken DT40 Tdp1-/-;hTDP1 cells + 20 nM CPT, ATP luminescence, 48 h; further: nearly all actives have a fitted effect of over 55% in size
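Cell growth measured by CellTiter-Glo luminescence after a minimum 48 h, 37 C compound exposure with 20 nM CPT in Tdp1-knockout DT40 cells stably expressing hTDP1, seeded 400/well; qHTS titration format.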
miR-21 reporter = qHTS Assay for Modulators of miRNAs and/orActivators of miR-21 | HeLa miR-21 FLuc reporter, luciferase, 48 h | Potency, µM (highest dose often 38.3 µM), hits mostly activators | 340,000 tested, under 10 active;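 further: miR-21 action dims this reporter so a rising signal means less miR-21 action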
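HeLa cells endogenously expressing miR-21, stably carrying CMV-driven firefly luciferase with a downstream miR-21 binding site, 2000 cells/well. Titrations up to approximately 40 uM, 48 hours; luciferase luminescence read.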
Numbers stand for hits; n = inactive; u = inconclusive; x = no result shown; [ ] = dose if it differs, or a comment. Unless noted, the call rests on the fitted dose curve; in most records, active means well fitted curve in the direction sought with a large enough effect; inconclusive means small, poorly fitted or top-dose-only effect, or another doubt; inactive means no such curve, though single readings can be large; an effect the other way counts as inactive or inconclusive.

SMILES	uPA surface inh	TDP1 cell noCPT	TDP1 block	TDP1 cell CPT	miR-21 reporter
O=C(O/N=C\c1ccc(N2CCCCC2)c([N+](=O)[O-])c1)c1c(F)cccc1F	n	u	n	u	n
CCOc1ncccc1C(=O)OCC(=O)c1cc(OC)ccc1OC	n	n	n	u	n
CCc1ccc(S(=O)(=O)N(C(=O)c2ccncc2)c2ccc3oc(C)c(C(=O)OC)c3c2)cc1	x	2.59µM	x	2.91µM	n
Cc1ccc(NC(=S)Nc2cccc(-c3n[nH]c(=S)o3)c2)cc1	n	n	n	n	n
CCOc1ccc(-c2cnc3n2CCCCC3)cc1	n	n	n	u	n
COc1ccc(C2c3c(-c4ccccc4O)n[nH]c3C(=O)N2CCc2ccc(OC)c(OC)c2)cc1 (configuration not stated)	n	23µM	n	21µM	n
CCCN1C(=O)c2oc3cc(C)cc(C)c3c(=O)c2C1c1ccc(F)cc1 (configuration not stated)	x	n	n	n	n
O=[N+]([O-])c1ccc(CN2CC(N3CCC(Cc4ccccc4)CC3)CS2(=O)=O)cc1 (configuration not stated)	x	16µM	x	16µM	x
c1ccc(COc2ccc(-c3cc4nc(NCCN5CCOCC5)ccn4n3)cc2)cc1	x	21µM	x	u	x
C/C(CCC(C)C)=N\Nc1ccc(S(N)(=O)=O)cc1[N+](=O)[O-]	n	u	n	u	n
CCC(c1ccccc1)C(CC)c1cc(O)c(O)c(O)c1 (configuration not stated)	n	8.2µM	x	16µM	x
O=Cc1cn(-c2ccccc2)nc1-c1ccncc1	n	23µM	n	u	n
CCOC(=O)c1cc(-c2ccccc2)n(CC(=O)NC(C)c2ccccc2)c1C (configuration not stated)	x	9.2µM	n	18.4µM	n
C=CCN(c1ccccc1C(=O)O)S(=O)(=O)/C=C/c1ccccc1	n	n	n	n	n
Cc1ccc(N2CC(NC(=O)c3ccc(S(=O)(=O)N4CCCC4)cc3)CC2=O)cc1C (configuration not stated)	x	18µM	n	u	n
COc1ccc(OC)c(N2C(=O)CC(Cc3ccc(C)cc3)C2=O)c1 (configuration not stated)	n	n	n	n	n
COc1ccc(C2(c3ccc(OC)cc3)NC(=O)N(CC(=O)Nc3ccc(C(N)=O)cc3)C2=O)cc1	n	u	n	n	n
COc1cc(OC)c(-c2cc(C(=O)NCc3ccc(F)cc3)c3c(-c4ccccc4)[nH]nc3n2)cc1OC	x	u	n	u	u
Cn1cc(CN2CCc3ccccc3C2)c2ccccc21	x	u	n	9.2µM	n
O=C(CCn1c(=O)c2ccccc2n(CC(=O)Nc2ccc(F)cc2)c1=O)NCCc1ccccc1	x	n	n[12.3 µM]	n	n
COC(=O)c1sccc1S(=O)(=O)N1CCN(c2ccc(Cl)cc2)CC1	x	u	n	u	n
CCOc1ccc(-c2ccc(NS(=O)(=O)c3ccc(C)cc3)cc2)nn1	x	u	n	16µM	n
CN(C)c1ccc(/C=C2\CCCCC2=O)cc1	n	u	n	20µM	n
COc1ccc(C2=NC(C)(C)N(CC(=O)Nc3cccc(C)c3)C2=O)cc1	x	3.7µM	n	4.6µM	n
C[C@H](CO)N1C[C@H](C)[C@@H](CN(C)S(=O)(=O)c2cn(C)cn2)Oc2ccc(NC(=O)C3CCCCC3)cc2C1=O	n	n	n	n	x
SMILES	uPA surface inh	TDP1 cell noCPT	TDP1 block	TDP1 cell CPT	miR-21 reporter
CC(C)NC(=S)N1CCn2c(nc3ccccc32)C1	n	u	n	n	n
Cc1ccc(C(=O)N[C@@H](Cc2ccccc2)C(=O)N2CCC3(CC2)NCCc2[nH]cnc23)cc1C	n	u	n	u	n
CCC(=O)Oc1ccc(NC(=O)c2ccc(S(=O)(=O)N3CCCC3)cc2)cc1	x	21µM	x	u	x
Cc1ccc(C(C(=O)NC2CCCCC2)N(Cc2ccccc2)C(=O)Cc2c[nH]c3ccccc23)o1 (configuration not stated)	n	u	n	u	n
CCn1cnc2c1c(=O)n(Cc1ccc(C(=O)OC)cc1)c(=O)n2Cc1ccccc1	n	u	n	n	n
Cc1ccc(S(=O)(=O)Nc2cc(C(=O)NCCN(C)C)ccc2N2CCCCC2)cc1	n	16µM	n	u	n
CCOc1ccc(N(C)S(=O)(=O)c2ccc(C)c(C(=O)NCc3ccccc3OC)c2)cc1	n	u	n	u	x
COc1ccccc1C=NN1CCCCCC1	n	u	x	u	x
O=C(CN(C1CCCCC1)S(=O)(=O)c1ccc(Cl)cc1)NCc1cccnc1	n	16.4µM	n	u	n
COc1ccc(CCNC(=O)c2cc(-c3ccc(C)cc3)nc3n[nH]c(-c4ccccc4)c23)cc1OC	x	n	n	n	n
C=C(C)COc1ccc(-c2nc(N)ncc2-c2ccc(Cl)cc2)c(O)c1	n	u	x	23µM	n
CCOC(=O)C1CCN(S(=O)(=O)c2ccc3c4c(cccc24)C(=O)N3)CC1	n	n	n	n	n
O=C1COc2ccc(-c3cc(-c4ccc(F)cc4)c4c(n3)-c3ccccc3OC4)cc2N1	x	5.8µM	n	6.5µM	n
O=C1C=C(c2ccc(O)cc2)C[C@@H](c2ccc(Cl)cc2)C1	n	u	n	u	x
CC(C)CN(C(=O)CC(C)c1ccccc1)c1c(N)n(Cc2ccccc2)c(=O)[nH]c1=O (configuration not stated)	n	n	n	n	x
CCOC(=O)C1CCN(C(=O)COC(=O)c2cccc(NS(=O)(=O)c3ccccc3)c2)CC1	n	u	x	u	x
O=C(Nc1ccc(F)c(Cl)c1)c1csc([C@H]2C[C@H](O)[C@@H](CO)O2)n1	x	u	x	21µM	x
Cc1ccc(SCc2cc(=O)[nH]c(Nc3nc(C)c4cccc(C)c4n3)n2)cc1	n	16µM	n	u	n
Cc1ccc2c(c1)-c1c(cnn1CC(=O)O)CO2	n	u	n	n	n
O=C(/C=C/c1ccco1)Nc1nc(-c2ccccc2)cs1	n	u	n	n	n
COc1ccc(OCc2nc3ccccc3n2Cc2ccccc2Cl)cc1	x	u	x	u	n
Cc1ccc(-c2nc(-c3nccc4ccccc34)oc2-c2ccccc2)cc1	n	13µM	x	u	n
CCn1nc(C(=O)NNC(=O)c2cc(Cl)ccc2OC)c2ccccc2c1=O	n	u	n	u	x
COc1ccc(C(=O)N2CCN(c3c(C)cccc3C)CC2)cc1OC	n	u	n	23.1µM	n
O=C1COc2ccc(-c3cc(-c4ccc(F)cc4)c4c(n3)-c3cc(Cl)ccc3OC4)cc2N1	x	u	n	u	n
CC1CN(C(=O)Nc2ccc(C(=O)NCCc3ccccc3Cl)cc2)c2ccccc2S1 (configuration not stated)	x	21µM	n	23µM	n

Screening data from PubChem BioAssay.
